Compound activity: PubChem, several laboratories
E coli growth-1 = blocks Escherichia coli growth; OD600, 23 h; active compounds read low; OD600 absorbance (concentration not given with the values); 330,000 tested, 0.21% active; AID 1053175;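 active means OD600 absorbance below the run mean of sample wells minus 3.6 SD, in any replicate, cut at about 0.56 in these data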
AddAB inh = less growth of phage-infected E. coli with AddAB. E. coli expressing H. pylori AddAB, absorbance growth. inhibition, % at 11.9 µM. 330,000 tested, 0.29% active; in the data active means inhibition above about 12%;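 further: 0% = vehicle wells of infected cells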
E coli growth-2 = reduces bacterial viability in AddAB counter-screen; E. coli V3065 growth, OD600 absorbance, 18 h; inhibition, % at 11.9 µM; 330,000 tested, 0.27% active;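 active means inhibition above the campaign's mean inhibition across all tested compounds plus 3 SD, cut at about 9.9% in these data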;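 further: uninfected addAB+ strain grown without phage in ampicillin broth; 0% = DMSO wells and 100% = ciprofloxacin 0.95 µg/ml wells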
phage Ecoli inh = E. coli growth loss with phage present; growth absorbance; inhibition, % at 11.9 µM; 360,000 tested, 0.26% active; AID 651602; in the data active means inhibition above about 11%
Tat export inh = inhibitors of E. coli Tat protein transport | E. coli MC4100 TorA-mCherry Tat export, fluorescence | inhibition, % at 10 µM | 340,000 tested, 0.036% active;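 active means mean replicate inhibition at least 50% and at least half of replicates individually reaching 50%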;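 further: exported cargo escapes ClpAP degradation while cytoplasmic cargo is degraded and loses fluorescence; 0% = median of neutral control wells and 100% = median of NaSCN control wells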
AddAB conf = confirmation screen: growth loss of phage-infected E. coli expressing H. pylori AddAB; shares compounds with AddAB inh; E. coli V3065 expressing H. pylori AddAB, T4 phage, OD; T4 phage with gene 2 nonsense mutations; inhibition, % at 11.9 µM; 880 tested, 64% active; AID 488942;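 active means mean inhibition above a set limit taken from the earlier primary screen, cut at about 13% in these data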;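 further: higher means less bacterial growth since AddAB block lets phage replicate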
RecBCD counter = AddAB counter-screen: growth loss of RecBCD+ E. coli infected with mutant T4 phage; shares compounds with AddAB inh; E. coli V66 + mutant T4 phage, OD growth; inhibition, % at 11.9 µM; 880 tested, 73% active; AID 488955;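 active means mean inhibition above the mean of solvent-only control wells plus 3 SD, cut at about 4% in these data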;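 further: optical density read after an 18 h incubation at 37 °C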
Bact viability = counter-screen for AddAB inhibitors: inhibitors of bacterial viability | 880 tested, 35% active | inhibition, % at 11.9 µM | AID 488956 | absorbance (AddAB counterscreen) | shares compounds with AddAB inh; in the data active means inhibition above about 25%
RecBCD conf = confirmation: growth loss of phage-infected RecBCD+ E. coli (RecBCD inhibitor screen); AID 651982; 890 tested, 45% active; shares compounds with phage Ecoli inh; inhibition, % at 11.9 µM; E. coli V66 + T4 2- phage, growth OD;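 active means mean inhibition over triplicates exceeding the hit threshold derived in the original primary screen, cut at about 11% in these data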
Ecoli viability = inhibits E. coli viability, flagging RecBCD hits as nonselective. AID 651983. 890 tested, 29% active. inhibition, % at 11.9 µM. shares compounds with phage Ecoli inh. absorbance (OD) growth; in the data active means inhibition above about 20%;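 further: E. coli strain V66 grown with compound alone and no phage infection; 0% = bacteria with DMSO vehicle only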
AddAB phage OD = growth loss of phage-infected AddAB E. coli, RecBCD counter-screen. shares compounds with phage Ecoli inh. E. coli expressing H. pylori AddAB + T4 phage, OD growth; gene 2 mutant T4, recBCD-deleted host. inhibition, % at 11.9 µM. 890 tested, 45% active. AID 651984;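 active means mean inhibition above the solvent-only control wells' mean plus 3 SD, cut at about 22% in these data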;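 further: higher means less bacterial growth from phage killing when AddAB is blocked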
* hit, by the source's call; . = no result given; ! = a repeat was not active. Hits are enriched below; roughly 0.5% of the tested compounds scored in any of these assays.

SMILES	E coli growth-1	AddAB inh	E coli growth-2	phage Ecoli inh	Tat export inh	AddAB conf	RecBCD counter	Bact viability	RecBCD conf	Ecoli viability	AddAB phage OD
CCN(CC)c1ccc(C=NNC(=S)NCc2ccccc2)c(O)c1	0.681	.	.	.	.	.	.	.	.	.	.
CC(=NOC(=O)NC(C)C)c1sc(-c2ccccc2)nc1C	0.674	.	.	.	.	.	.	.	.	.	.
COCCN=c1scc(-c2cccs2)n1N=C(C)c1ccco1	0.679	.	.	.	.	.	.	.	.	.	.
CCN1CCN(C(c2ccc(C(F)(F)F)cc2)c2ccc3cccnc3c2O)CC1 (stereo not given)	0.617	26.4*	38.2*	20.9*	-5.1	9.7	11.6*	5.3	5.2	7.3	10.3
COc1ccc(C2C=CCN(S(=O)(=O)c3ccc(C)cc3)CC(=O)N2Cc2ccc(F)cc2)cc1 (stereo not given)	0.685	.	.	.	.	.	.	.	.	.	.
CCOC(=O)C1C2COc3ccccc3C2N2C(=O)C(C)NC(=O)[C@@]12C (stereo not given in full)	0.697	.	.	.	.	.	.	.	.	.	.
Cc1cc(NC(c2ccc(Cl)cc2)c2ccc3cccnc3c2O)no1 (stereo not given)	0.691	25.1*	32.6*	22.7*	-1.4	24.7*	23.4*	20.6	13.7*	15.4	25.5*
CCC1OC(=O)C(C)C(OC2C[C@@](C)(OC)C(O)C(C)O2)C(C)C(OC2OC(C)CC(N(C)C)C2O)[C@](C)(O)CC(C)C(=NOCOCCOC)C(C)C(O)[C@]1(C)O (stereo not given in full)	0.577	.	.	.	.	.	.	.	.	.	.
O=c1cc(-c2ccccc2)cc(-c2ccccc2)n1O	0.435*	17.5*	21.1*	18.9*	8.6	11.2	14.9*	13.7	10.3	13.7	10.0
COc1ccc(Cl)cc1C1=CC(=O)CC(c2ccc(F)cc2)C1 (stereo not given)	0.676	.	.	.	.	.	.	.	.	.	.
CN(C)C=Nc1cc(=O)[nH]c(=O)n1Cc1ccccc1	0.671	.	.	.	.	.	.	.	.	.	.
COc1nsnc1NS(=O)(=O)c1ccc(NC(=S)NC(=O)c2cccnc2)cc1	0.062*	59.3*	53.9*	47.3*	30.0	70.2*	30.8*	41.9*	27.1*	23.4*	45.3*
O=c1[nH]c(=O)n(C2C[C@H](O)[C@@H](CO)O2)cc1C(F)(F)F (stereo not given in full)	.	14.0*	10.5*	15.3*	17.7	37.5*	11.8*	14.9	19.7*	15.1	29.8*
CCOC(=O)[C@@H]1[C@H]2COc3cc(OC)ccc3[C@H]2N2C(=O)N(c3ccc(C(F)(F)F)cc3)C(=O)[C@]12C	.	14.1*	9.1	15.2*	-6.7	2.0	8.4*	1.0	6.7	8.7	11.0
O=C(Nc1cccnc1)c1ccc([N+](=O)[O-])o1	0.412*	97.5*	95.7*	19.7*	-37.3	97.6*	20.0*	90.8*	13.1*	17.2	101.2*
CN(C)c1ccc(-c2ccc(C3C4C=CCC[C@@]4(C)C(=O)N3Cc3ccccc3)c(F)c2)cc1 (stereo not given in full)	0.738	.	.	.	.	.	.	.	.	.	.
CCCOc1ccc(C(=O)NNC(=S)NC(=O)c2ccco2)cc1	0.551	3.8	1.5	3.5	-3.4	.	.	.	.	.	.
Cc1noc(C)c1NC(=O)N(C)CC1Oc2c(NS(=O)(=O)c3cn(C)cn3)cccc2C(=O)N(C(C)CO)CC1C (stereo not given)	0.658	.	.	.	.	.	.	.	.	.	.
O=C(c1ccco1)N1CCCN(Cc2nc(-c3ccc4c(c3)OCO4)no2)CC1	0.677	-1.7	-0.2	14.9*	3.8	.	.	.	1.1	1.4	-1.6
Cc1n[nH]c(=S)n(NC(=O)CC(=O)Nn2c(=S)[nH]nc(C)c2=O)c1=O	0.639	18.5*	12.6*	15.5*	-0.3	33.0*	15.0*	31.5*	13.8*	15.3	35.0*
CCOC(=O)NN=Cc1ccc(OCCSc2ccc(Cl)cc2)c(OCC)c1	0.727	.	.	.	.	.	.	.	.	.	.
CC1CC(O)c2cc(Cl)ccc2N1 (stereo not given)	0.682	.	.	.	.	.	.	.	.	.	.
O=C(Cn1cnc2ccccc21)Nc1ccc2c(c1)OCCCO2	0.61	17.5*	13.4*	15.9*	-6.8	22.9*	16.1*	19.5	11.8*	12.6	17.6
COc1cc(C=NNC(=O)c2ccc(Cn3cc(Br)c([N+](=O)[O-])n3)o2)cc(OC)c1O	0.679	.	.	.	.	.	.	.	.	.	.
CN1CCN(C(c2ccc(Cl)cc2)c2cc(Cl)c3cccnc3c2O)CC1 (stereo not given)	.	13.2*	19.4*	15.5*	-8.2	4.2	9.9*	3.1	2.4	1.3	2.7
SMILES	E coli growth-1	AddAB inh	E coli growth-2	phage Ecoli inh	Tat export inh	AddAB conf	RecBCD counter	Bact viability	RecBCD conf	Ecoli viability	AddAB phage OD
Cc1cc([N+](=O)[O-])nn1Cc1ccc(C(=O)N/N=C/c2ccc(O)cc2O)cc1	.	18.9*	19.9*	17.3*	-2.1	23.5*	19.2*	13.3	5.2	7.1	9.8
N#CC(=Cc1cccc(Cl)c1)c1n[nH]c(Cn2cncn2)n1	0.689	.	.	.	.	.	.	.	.	.	.
N#Cc1ccc(N2Cc3ccccc3C2=NC(=O)Nc2ccc(Cl)cc2)cc1	0.703	.	.	.	.	.	.	.	.	.	.
O=C1Nc2ccc(Br)cc2C1(O)c1ccccc1 (stereo not given)	0.683	1.8	-1.2	3.2	0.0	.	.	.	.	.	.
O=C(CSc1ncccn1)Nc1ccc2c(c1)OCO2	0.714	1.2	-0.5	1.5	5.7	.	.	.	.	.	.
CSc1ccc(C=Nn2c(C)cc(C)cc2=O)cc1	0.662	.	.	.	.	.	.	.	.	.	.
c1cnc2c(c1)ccc1cccnc12	0.328*	12.3*!	12.2*!	12.0*	-1.4	13.4*	19.7*	7.1	9.5	10.3	6.5
COc1ccc(NC(=O)CSc2ccc(-c3cccnc3)nn2)cc1	0.644	4.6	-0.3	3.7	0.5	.	.	.	.	.	.
O=C(O)CCC(=O)Nc1nnc(C(F)(F)F)s1	0.769	1.2	-1.3	2.2	1.2	.	.	.	.	.	.
O=C(Nc1nnc(-c2cccs2)o1)c1cccc(C(F)(F)F)c1	0.498*	20.7*	12.5*	95.7*	16.3	15.8*	13.7*	11.7	8.8	8.3	17.0
COc1cccc(/C=N/NC(=O)C(=O)Nc2ccccc2OC(F)(F)C(F)F)c1O	.	18.9*	14.7*	16.6*	-3.0	10.3	12.5*	9.7	3.8	4.1	7.5
O=C(NC1CCC(=O)N(C(CSc2ccccc2)Cc2ccccc2)CC1)OCc1ccccc1 (stereo not given)	0.708	.	.	.	.	.	.	.	.	.	.
CN[C@@H]1[C@H](O)[C@H](NC)[C@H]2O[C@@]3(O)C(=O)C[C@@H](C)O[C@H]3O[C@@H]2[C@H]1O	0.507*	35.2*	34.2*	52.1*	119.1*	78.5*	47.3*	57.4*	58.2*	34.9*	75.2*
